Results filed as inconclusive are left out. Some compounds were tested as several samples or in several runs, with calls that do not always agree. Active and inactive are the calls of the source. The calls were made as follows: active = hit-call score of the fitted dose curve at least 0.9, where 1 is the maximum; inconclusive = response in the unintended direction; inactive = score below 0.9.
Key:
NCBI gene 100848466 = assay: NVS_NR_bPR: NovaScreen (NVS) Nuclear Receptor Binding Assay for bovine Progextron Receptor (PR) (AID 2283343);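 as to AC50: actives lower bound radioligand signal below DMSO meaning displacement of the label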
How it was run: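 Membranes from bovine uterus; radiolabelled ligand plus test chemical; 18 h; scintillation read-out. Activity = signal loss vs DMSO. Primary: 25 uM, duplicate; secondary: concentration series.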

[1] = molecular target: bovine Estrogen Receptor (ER), ESR1 (gene 407238) (UniProt P49884); assay: NVS_NR_bER: NovaScreen (NVS) Nuclear Receptor Binding Assay for bovine Estrogen Receptor (ER) (AID 2283345);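 also: actives lower the bound radioligand count which means they displace the ER ligand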
How it was run: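 Cell-free radioligand binding with bovine uterine membrane extracts, read 18 hours after dosing by scintillation counting. Loss of signal versus DMSO baseline indicates displacement. Primary screen run in duplicate at 25 uM, actives followed in concentration series.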

[2] = molecular target: Estrogen receptor (Homo sapiens) (UniProt P03372); assay: OT_ER_ERaERa_1440: Odyssey Thera (OT) 24-hour HEK293T Protein-Complementation Assay for Estrogen Receptor-alpha/-alpha Homodimer (AID 2283349);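 also: hits raise fluorescence above DMSO for agonists and antagonists alike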
How it was run: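 Protein-fragment complementation between two human ERα ligand-binding domains (aa 310-547) in stably transfected HEK293T cells was monitored after 24 h treatment, using fluorescence intensity relative to vehicle controls.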

[3] = molecular target: Estrogen receptor (Homo sapiens) (UniProt P03372); assay: OT_ER_ERaERa_0480: Odyssey Thera (OT) 8-hour HEK293T Protein-Complementation Assay for Estrogen Receptor-alpha/-alpha Homodimer (AID 2283351);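 also: rise in fluorescence from reassembled reporter fragments on ERα LBD homodimer in nucleus or whole cell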
How it was run: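 HEK293T, stable ERα LBD (aa 310-547) PCA homodimer; 8 h compound exposure; fluorescence intensity, laser scanning cytometer; positive fitting direction, DMSO baseline.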

[4] = molecular target: T1, Estrogen receptor (Homo sapiens) + Estrogen receptor beta (Homo sapiens) (UniProt P03372+Q92731); assay: OT_ER_ERaERb_0480: Odyssey Thera (OT) 8-hour HEK293T Protein-Complementation Assay for Estrogen Receptor-alpha/-beta Heterodimer (AID 2283352)
How it was run: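 HEK293T protein-fragment complementation assay of ER-alpha/ER-beta LBD heterodimerisation, read 8 h after dosing. Mean nuclear/cytoplasmic fluorescence intensity measured by laser scanning cytometry; gain of signal fitted relative to DMSO.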

[5] = molecular target: T1, Estrogen receptor (Homo sapiens) + Estrogen receptor beta (Homo sapiens); assay: OT_ER_ERaERb_1440: Odyssey Thera (OT) 24-hour HEK293T Protein-Complementation Assay for Estrogen Receptor-alpha/-beta Homodimer (AID 2283356);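 also: heteromer of ER alpha and ER beta binding domains; hits raise reporter fluorescence and both agonists and antagonists give an increase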
How it was run: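 HEK293T stably expressing a PCA of ER alpha LBD (aa 310-547) and ER beta LBD (aa 263-489). After 24 h compound exposure, mean fluorescence intensity in nucleus (agonists) or nucleus and cytoplasm (antagonists) measured by laser scanning cytometry versus vehicle.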

[6] = molecular target: Estrogen receptor beta (Homo sapiens) (UniProt Q92731); assay: OT_ER_ERbERb_0480: Odyssey Thera (OT) 8-hour HEK293T Protein-Complementation Assay for Estrogen Receptor-beta/-beta Homodimer (AID 2283357);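 also: active means signal gain over DMSO baseline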
How it was run: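 Cells (HEK293T, stable ER-beta LBD PCA pair) are treated 8 hours, fixed and Draq5-stained; signal is fluorescence intensity increase relative to vehicle, fitted in the gain direction.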

[7] = molecular target: rat Peripheral-type Benzodiazepine Receptor (PBR), Tspo (gene 24230) (UniProt P16257); assay: NVS_MP_rPBR: NovaScreen (NVS) Membrane Protein Assay for rat Peripheral-type Benzodiazepine Receptor (PBR) (AID 2283335)
How it was run: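 Rat kidney membranes; radioligand binding with displacement, filter-based scintillation counting, 1 h incubation. Primary screen in duplicate at 25 uM, actives followed in concentration series; loss of binding vs DMSO.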

[8] = molecular target: chimpanzee Androgen Receptor (AR), AR (gene 747460) (UniProt O97775); assay: NVS_NR_cAR: NovaScreen (NVS) Nuclear Receptor Binding Assay for chimpanzee Androgen Receptor (AR) (AID 2283346);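 also: radioligand displacement from AR measured by scintillation counting in a cell-free assay; a loss of bound radioligand signal versus DMSO counts as binding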
How it was run: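 Cell-free competition binding with insect-cell (Sf9/Sf21) extracted chimpanzee AR; scintillation signal from lysate at 72 h. Screened in duplicate at 25 uM, then concentration-response for actives; fitting relative to DMSO.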

[9] = molecular target: Voltage-gated inwardly rectifying potassium channel KCNH2 (Homo sapiens) (UniProt Q12809); assay: NVS_IC_hKhERGCh: NovaScreen (NVS) Ion Channel Assay for human Potassium Channel ERG (KhERGCh) (AID 2283333)
How it was run: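 Cell-free radioligand competition binding on hERG protein extracted from CHO cells, read by filter-based scintillation counting 0.75 h after dosing. Primary screen at 25 uM in duplicate, actives followed in concentration series. Signal loss fitted versus DMSO.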

[10] = molecular target: Androgen Receptor/SRC-1 Co-activator, AR (gene 367) (UniProt P10275); assay: OT_AR_ARSRC1_0960: Odyssey Thera (OT) 16-hour HEK293T Protein-Complementation Assay for Androgen Receptor/SRC-1 Co-activator (AID 2283353);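 also: actives raise the signal above DMSO so potency reflects increased AR and SRC-1 complex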
How it was run: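 Split-Venus PCA, AR/SRC-1 fusions, stable HEK293T; 16 h compound exposure; imaged at 488 and 635 nm; N/C ratio (488 nm channel), min 400 cells/image; positive-direction fit, DMSO baseline.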

[11] = molecular target: Androgen Receptor/SRC-1 Co-activator, AR (gene 367) (UniProt P10275); assay: OT_AR_ARSRC1_0480: Odyssey Thera (OT) 8-hour HEK293T Protein-Complementation Assay for Androgen Receptor/SRC-1 Co-activator (AID 2283354);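 also: hits raise the complementation signal above DMSO so AC50 marks enhancers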
How it was run: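 Measures AR/SRC-1 binding by Venus YFP fragment complementation in HEK293T stable lines at 8 h post-dose. Imaging quantifies the 488nm nucleus/cytoplasm ratio in ≥400 cells; DMSO defines baseline.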

[12] = molecular target: Retinoic acid receptor alpha (Homo sapiens) (UniProt P10276); assay: NVS_NR_hRAR_Antagonist: NovaScreen (NVS) Nuclear Receptor Binding Assay for human Retinoic Acid Alpha Receptor Antagonism (RAR) (AID 2283358)
How it was run: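 TR-FRET, cell-free, antagonist format; 2 h incubation after dosing; DMSO = baseline; signal loss fitted; 25 uM duplicate primary, then conc. series.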

[13] = molecular target: bovine Gamma-Aminobutyric Acid Type A Receptor Agonist (GABAR Agonist), GABRA1 (gene 780973) (UniProt P08219); assay: NVS_LGIC_bGABAR_Agonist: NovaScreen (NVS) Ligand-Gated Ion Channel Assay for bovine Gamma-Aminobutyric Acid Type A Receptor Agonist (GABAR Agonist) (AID 2283338)
How it was run: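 Radioligand binding to bovine cerebellar membranes in agonist format, read by filter-based scintillation counting after 1 h. Primary screen in duplicate at 25 uM, with actives followed in concentration series. Gain of signal versus DMSO.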

[14] = molecular target: human Constitutive Androstane Receptor (CAR), NR1I3 (gene 9970) (UniProt Q14994); assay: NVS_NR_hCAR_Antagonist: NovaScreen (NVS) Nuclear Receptor Binding Assay for human Constitutive Androstane Receptor Antagonism (CAR) (AID 2283344)
How it was run: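 Cell-free TR-FRET binding read 1 h after dosing, antagonist mode; loss of signal versus DMSO baseline. Primary screen in duplicate at a single 25 uM; actives retested in concentration series.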

[15] = molecular target: Bile acid receptor (Homo sapiens) (UniProt Q96RI1); assay: NVS_NR_hFXR_Agonist: NovaScreen (NVS) Nuclear Receptor Binding Assay for human Farnesoid X Receptor Agonism (FXR) (AID 2283347)
How it was run: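 Cell-free TR-FRET binding assay with extracted human FXR protein, agonist format, read 1 h after dosing. Primary screen at 25 uM single concentration in duplicate, actives retested in concentration series; gain of signal versus DMSO.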

[16] = NVS_IC_rCaBTZCHL: NovaScreen (NVS) Ion Channel Assay for Calcium Channel, Type L, Benzothiazepine Site (CaBTZCHL) (AID 2283337)
How it was run: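 Scintillation counting of filter-bound radioligand gave the read-out, with reduced binding versus DMSO scored as activity. Membranes came from rat cortex and were read 1.5 h after compound addition. Chemicals were screened first in duplicate at 25 uM.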

[17] = molecular target: rat Mineralocorticoid Receptor (MR), Nr3c2 (gene 25672) (UniProt P22199); assay: NVS_NR_rMR: NovaScreen (NVS) Nuclear Receptor Binding Assay for rat Mineralocorticoid Receptor (MR) (AID 2283355)
How it was run: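 Adrenalectomized rat brain supernatant was dosed with test chemical, then radioligand binding was measured by scintillation counting at 24 h. Initial testing ran in duplicate at 25 uM, followed by concentration series for actives.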

Measured: AC50

T1 sequence (P03372 whole entry, looked up, the tested form may be a part): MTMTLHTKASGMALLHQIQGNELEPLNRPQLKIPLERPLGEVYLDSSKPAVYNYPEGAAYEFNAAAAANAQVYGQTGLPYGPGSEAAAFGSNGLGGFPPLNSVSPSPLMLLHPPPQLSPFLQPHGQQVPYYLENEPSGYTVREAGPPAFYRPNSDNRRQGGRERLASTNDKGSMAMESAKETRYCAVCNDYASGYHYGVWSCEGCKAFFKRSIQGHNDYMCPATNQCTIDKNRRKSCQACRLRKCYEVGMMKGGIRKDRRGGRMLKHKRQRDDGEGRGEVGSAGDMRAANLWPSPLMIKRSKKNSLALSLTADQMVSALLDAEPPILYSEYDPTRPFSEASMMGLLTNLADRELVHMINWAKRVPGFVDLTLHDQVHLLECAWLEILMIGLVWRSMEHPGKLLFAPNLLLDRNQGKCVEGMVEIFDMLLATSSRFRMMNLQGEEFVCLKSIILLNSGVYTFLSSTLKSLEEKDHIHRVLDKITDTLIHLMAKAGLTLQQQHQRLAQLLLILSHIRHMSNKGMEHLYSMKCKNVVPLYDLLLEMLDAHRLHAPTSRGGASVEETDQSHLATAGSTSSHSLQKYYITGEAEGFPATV
T1 sequence (Q92731 whole entry, looked up, the tested form may be a part): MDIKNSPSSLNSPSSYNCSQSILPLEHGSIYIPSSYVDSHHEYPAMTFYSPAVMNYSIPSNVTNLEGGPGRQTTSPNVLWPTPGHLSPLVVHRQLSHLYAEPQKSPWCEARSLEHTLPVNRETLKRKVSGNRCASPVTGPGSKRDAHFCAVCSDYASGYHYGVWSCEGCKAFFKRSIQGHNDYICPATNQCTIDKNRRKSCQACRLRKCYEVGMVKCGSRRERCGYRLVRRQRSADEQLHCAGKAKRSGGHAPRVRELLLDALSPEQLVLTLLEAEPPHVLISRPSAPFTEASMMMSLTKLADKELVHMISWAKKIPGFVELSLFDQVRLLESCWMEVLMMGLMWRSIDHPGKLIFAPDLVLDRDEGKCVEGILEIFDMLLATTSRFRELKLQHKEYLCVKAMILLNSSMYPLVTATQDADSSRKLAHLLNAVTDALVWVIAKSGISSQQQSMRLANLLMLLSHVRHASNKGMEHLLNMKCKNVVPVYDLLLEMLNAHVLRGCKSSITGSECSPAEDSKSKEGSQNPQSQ
Estrogen receptor (Homo sapiens), sequence (P03372 whole entry, looked up, the tested form may be a part): as the sequence (P03372 whole entry, looked up, the tested form may be a part) above
rat Peripheral-type Benzodiazepine Receptor (PBR), Tspo (gene 24230), sequence (P16257 whole entry, looked up): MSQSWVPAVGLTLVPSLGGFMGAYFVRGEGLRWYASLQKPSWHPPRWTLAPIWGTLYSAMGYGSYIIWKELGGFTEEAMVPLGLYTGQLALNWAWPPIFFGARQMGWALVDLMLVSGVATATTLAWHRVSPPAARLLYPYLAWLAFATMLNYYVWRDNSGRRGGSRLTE
Estrogen receptor beta (Homo sapiens), sequence (Q92731 whole entry, looked up, the tested form may be a part): as the sequence (Q92731 whole entry, looked up, the tested form may be a part) above
chimpanzee Androgen Receptor (AR), AR (gene 747460), sequence (O97775 whole entry, looked up): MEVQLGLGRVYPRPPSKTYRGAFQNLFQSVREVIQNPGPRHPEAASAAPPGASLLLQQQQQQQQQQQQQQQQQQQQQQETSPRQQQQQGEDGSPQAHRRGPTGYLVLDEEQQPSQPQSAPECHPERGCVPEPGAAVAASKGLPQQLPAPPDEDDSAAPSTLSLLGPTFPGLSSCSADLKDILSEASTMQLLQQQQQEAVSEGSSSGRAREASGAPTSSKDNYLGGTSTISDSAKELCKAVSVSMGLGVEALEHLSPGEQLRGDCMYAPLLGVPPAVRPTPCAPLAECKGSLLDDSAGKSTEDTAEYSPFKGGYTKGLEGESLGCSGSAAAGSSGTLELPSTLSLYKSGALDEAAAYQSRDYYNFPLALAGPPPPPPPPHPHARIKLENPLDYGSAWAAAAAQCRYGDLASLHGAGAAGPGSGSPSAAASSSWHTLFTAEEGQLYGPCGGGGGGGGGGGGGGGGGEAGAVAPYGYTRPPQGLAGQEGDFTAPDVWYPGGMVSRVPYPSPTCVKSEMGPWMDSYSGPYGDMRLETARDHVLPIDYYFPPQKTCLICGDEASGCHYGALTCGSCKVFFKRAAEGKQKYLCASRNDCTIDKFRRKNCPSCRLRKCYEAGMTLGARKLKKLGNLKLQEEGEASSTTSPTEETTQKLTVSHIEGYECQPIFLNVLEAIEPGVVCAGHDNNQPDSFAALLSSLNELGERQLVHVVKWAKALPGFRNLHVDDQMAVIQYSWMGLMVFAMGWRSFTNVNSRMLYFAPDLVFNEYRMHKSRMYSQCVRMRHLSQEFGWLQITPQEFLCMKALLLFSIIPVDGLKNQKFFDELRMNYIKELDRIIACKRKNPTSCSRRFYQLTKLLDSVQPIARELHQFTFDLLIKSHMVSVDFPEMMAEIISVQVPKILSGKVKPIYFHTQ
Androgen Receptor/SRC-1 Co-activator, AR (gene 367), sequence (P10275 whole entry, looked up, the tested form may be a part): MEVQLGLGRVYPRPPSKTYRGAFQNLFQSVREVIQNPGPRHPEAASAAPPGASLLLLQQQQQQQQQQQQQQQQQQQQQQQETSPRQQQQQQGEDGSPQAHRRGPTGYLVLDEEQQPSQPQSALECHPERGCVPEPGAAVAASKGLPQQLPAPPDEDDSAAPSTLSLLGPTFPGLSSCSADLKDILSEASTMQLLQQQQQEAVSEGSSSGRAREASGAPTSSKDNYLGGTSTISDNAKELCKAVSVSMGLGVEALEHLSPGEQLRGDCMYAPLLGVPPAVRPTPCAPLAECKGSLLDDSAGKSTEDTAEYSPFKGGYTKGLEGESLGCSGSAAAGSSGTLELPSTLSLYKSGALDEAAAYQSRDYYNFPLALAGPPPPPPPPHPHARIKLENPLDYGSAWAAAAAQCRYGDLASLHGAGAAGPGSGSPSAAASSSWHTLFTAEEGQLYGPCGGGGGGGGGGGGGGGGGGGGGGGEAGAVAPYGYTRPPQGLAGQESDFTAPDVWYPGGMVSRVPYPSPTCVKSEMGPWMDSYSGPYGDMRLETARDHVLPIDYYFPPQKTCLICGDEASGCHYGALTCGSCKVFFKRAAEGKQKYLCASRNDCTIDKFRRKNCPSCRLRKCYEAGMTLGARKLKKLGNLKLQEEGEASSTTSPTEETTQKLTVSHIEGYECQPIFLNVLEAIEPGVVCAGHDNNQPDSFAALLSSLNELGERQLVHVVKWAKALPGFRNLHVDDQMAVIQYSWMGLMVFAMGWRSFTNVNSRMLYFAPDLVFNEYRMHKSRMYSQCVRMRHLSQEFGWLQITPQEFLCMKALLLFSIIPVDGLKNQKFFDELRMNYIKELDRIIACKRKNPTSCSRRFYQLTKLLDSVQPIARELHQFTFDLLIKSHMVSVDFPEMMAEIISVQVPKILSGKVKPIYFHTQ
bovine Estrogen Receptor (ER), ESR1 (gene 407238), sequence (P49884 whole entry, looked up): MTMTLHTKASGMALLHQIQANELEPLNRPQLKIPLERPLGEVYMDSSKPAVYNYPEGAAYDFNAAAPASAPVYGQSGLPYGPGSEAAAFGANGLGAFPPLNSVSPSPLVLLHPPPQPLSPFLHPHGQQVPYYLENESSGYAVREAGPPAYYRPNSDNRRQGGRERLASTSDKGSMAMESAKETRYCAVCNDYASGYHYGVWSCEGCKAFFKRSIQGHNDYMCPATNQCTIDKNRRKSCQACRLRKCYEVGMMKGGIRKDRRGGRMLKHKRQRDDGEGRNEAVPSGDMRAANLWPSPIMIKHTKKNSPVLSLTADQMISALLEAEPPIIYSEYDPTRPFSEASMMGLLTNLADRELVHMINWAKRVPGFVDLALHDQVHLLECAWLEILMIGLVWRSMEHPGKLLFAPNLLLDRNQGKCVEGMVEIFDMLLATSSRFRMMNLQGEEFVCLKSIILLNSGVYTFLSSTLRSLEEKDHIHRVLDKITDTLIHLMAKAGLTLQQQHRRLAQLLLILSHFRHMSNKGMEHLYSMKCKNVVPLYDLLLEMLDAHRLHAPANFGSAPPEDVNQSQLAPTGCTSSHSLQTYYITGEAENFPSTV
bovine Gamma-Aminobutyric Acid Type A Receptor Agonist (GABAR Agonist), GABRA1 (gene 780973), sequence (P08219 whole entry, looked up): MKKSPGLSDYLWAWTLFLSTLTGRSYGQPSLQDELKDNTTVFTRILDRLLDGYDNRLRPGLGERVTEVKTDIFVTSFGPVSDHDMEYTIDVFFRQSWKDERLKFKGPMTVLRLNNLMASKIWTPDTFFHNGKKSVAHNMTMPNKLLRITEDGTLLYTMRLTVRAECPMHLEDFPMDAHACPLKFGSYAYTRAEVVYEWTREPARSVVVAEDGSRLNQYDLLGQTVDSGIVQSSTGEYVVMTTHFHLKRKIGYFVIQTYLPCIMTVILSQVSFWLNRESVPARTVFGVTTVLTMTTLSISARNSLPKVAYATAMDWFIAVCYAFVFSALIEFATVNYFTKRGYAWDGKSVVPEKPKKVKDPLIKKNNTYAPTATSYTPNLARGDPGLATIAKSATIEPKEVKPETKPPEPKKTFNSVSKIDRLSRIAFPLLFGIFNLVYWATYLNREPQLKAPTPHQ
Bile acid receptor (Homo sapiens), sequence (Q96RI1 whole entry, looked up): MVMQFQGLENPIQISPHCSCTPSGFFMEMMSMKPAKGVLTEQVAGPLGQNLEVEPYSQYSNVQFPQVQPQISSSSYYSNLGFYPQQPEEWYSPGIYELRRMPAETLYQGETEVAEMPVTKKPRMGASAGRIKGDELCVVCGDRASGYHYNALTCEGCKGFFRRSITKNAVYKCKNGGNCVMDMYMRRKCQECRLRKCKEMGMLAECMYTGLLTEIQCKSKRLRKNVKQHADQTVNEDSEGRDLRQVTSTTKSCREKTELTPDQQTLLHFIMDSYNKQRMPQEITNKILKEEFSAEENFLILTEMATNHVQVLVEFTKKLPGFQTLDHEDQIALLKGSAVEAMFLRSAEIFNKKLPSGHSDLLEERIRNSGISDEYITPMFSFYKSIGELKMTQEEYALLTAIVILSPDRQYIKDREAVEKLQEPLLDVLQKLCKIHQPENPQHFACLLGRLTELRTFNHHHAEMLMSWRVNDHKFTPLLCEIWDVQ

CCCCN(CCCC)SN(C)C(=O)Oc1cccc2c1OC(C)(C)C2
inactive: NCBI gene 100848466 | [1] | [2] | [3] | [4] | [5] | [6]

N#Cc1cc([N+](=O)[O-])ccc1N
active: [7] 25 µM

CCC(C)(C)c1ccc(O)cc1
active: [8] 25 µM | [2] 14.9 µM | [3] 8.61 µM | [4] 2.68 µM | [5] 7.2 µM | [6] 2.41 µM
inactive: [1]

CCCCOCC1CO1 (configuration not stated)
inactive: [1] | [2] | [3]

C=CC(=O)OCC(CC)(COC(=O)C=C)COC(=O)C=C
active: [7] 25 µM | [1] 42.2 µM

CCCCc1ccc(O)cc1
active: [2] 41.4 µM | [3] 19.7 µM | [4] 19.7 µM | [5] 31.4 µM | [6] 10.5 µM
inactive: [1] | [8]

ClC(Cl)(Cl)c1ccccc1
inactive: [9] | [1] | [2] | [3] | [4] | [5] | [6]

CC1(C)CN=C(NN=C(/C=C/c2ccc(C(F)(F)F)cc2)/C=C/c2ccc(C(F)(F)F)cc2)NC1
active: [8] 25 µM | [10] 12.7 µM | [11] 44 µM | [12] 25 µM
inactive: [1] | [2] | [3] | [4] | [5] | [6]

O=C(O)C(Cl)Cl
inactive: [13] | [2] | [3]

ClC1=C(Cl)C2(Cl)C3C(Cl)C(Cl)CC3C1(Cl)C2(Cl)Cl (configuration not stated)
inactive: [14] | [1] | [15] | [2] | [5] | [6]
active: [10] 38.1 µM | [11] 48.4 µM

Nc1ccc(Cl)cc1
inactive: [1] | [2] | [3]

Cc1ccc2c(c1N)C(=O)c1ccccc1C2=O
inactive: [16] | [1]
active: [7] 1.4 µM

CC(C)Nc1ccc(Nc2ccccc2)cc1
inactive: [16]

Nc1cc2c3c(c1)C(c1ccccc1)=N[C@@H](NC(=O)c1cccnc1)C(=O)N3CC2
inactive: [13] | [2] | [3] | [5] | [6]

O=P(OCC(Br)CBr)(OCC(Br)CBr)OCC(Br)CBr (configuration not stated)
active: [7] 0.169 µM | [8] 21.8 µM | [10] 26.7 µM
inactive: [7] | [2] | [3] | [11] | [5] | [6]

CCOP(=S)(NC(C)C)Oc1ccccc1C(=O)OC(C)C (configuration not stated)
inactive: [7] | [17]

Nc1ccc([N+](=O)[O-])cc1Cl
inactive: [7]

Nc1ccc2ccccc2c1
active: [7] 7.21 µM
inactive: [2] | [3] | [4] | [5] | [6]

CCOP(=S)(Oc1ccc([N+](=O)[O-])cc1)c1ccccc1 (configuration not stated)
active: NCBI gene 100848466 10.4 µM | [3] 14.8 µM | [4] 19.2 µM | [5] 14.1 µM | [6] 26.4 µM
inactive: [1] | [2]
